These results are taken from PubChem BioAssay (NCI).

Molecules are shown by their SMILES. About 83,000 compounds went through this panel and 20% of them were active in at least one assay; those are over-represented in the sample as a whole.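 Negative percent growth values reflect cell death: -40 means 40% of the cells present at the start died, and -100 means all died.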 Values without a mark were called inactive. The source made the active and inactive calls. How the source made its calls: active means growth percent below 10; inactive means the rest.

For the experiment, the system named is HL-60(TB) leukemia. Kind of experiment: NCI-60 one-dose screen, 48 h (100 = growth as untreated, 0 = no growth, -100 = all killed). The settings on record: 10 µM unless noted.
For `O=S(=O)(Nc1ccc(-c2nc(-c3cccc(O)c3)c(-c3ccnc(Br)c3)[nH]2)cc1)c1ccccc1`, the growth is -9.12% (active).

`CCOC(=O)c1c(NC(=O)c2ccc(F)cc2F)sc2c1CCC(=O)C2`: the growth was 91.9%.

As to `C#Cc1nc(/C=C\CCCCCCC(=O)NO)cs1`, the growth is -53.8% (active).

As for `CC1(C)CC[C@]2(C(=O)N3CCCNCC3)CC[C@]3(C)C(=CC[C@@H]4[C@@]5(C)CCC(=O)C(C)(C)[C@@H]5CC[C@]43C)[C@H]2C1`, the growth was 104%.

Take `Cc1ccc(-c2nnc(SCc3ccc(O)c4ncccc34)o2)cc1`: the growth is 4.59% (active).

For `Brc1ccc(-c2cc(-c3ccc4c(c3)OC=CO4)n[nH]2)s1`, the growth is 78.8%.

As to `CC1(C)NCCC[C@]2(C)[C@H]3C/C(=N\O)C4[C@@H]5C[C@@](C)(CO)CC[C@]5(C)CC[C@@]4(C)[C@]3(C)CC[C@@H]12` (stereo partly drawn), the growth is 68.9%.

Turning to `O=C1Nc2ccc(Cl)cc2/C1=C/c1ccc(OCc2ccc(Br)cc2F)cc1`, the growth was 98%.
